Bioassay records deposited in PubChem BioAssay by National Center for Advancing Translational Sciences (NCATS).
The list is not random: actives were taken first. Their share in the collection is about 10%.
BAZ2B inh: qHTS Assay for Inhibitors of BAZ2B | Bromodomain adjacent to zinc finger domain protein 2B (Homo sapiens), Q9UIF8 | AlphaScreen BAZ2B-H3K14Ac peptide displacement | Potency, µM (titrated, usually from 114 µM), for inactives: at the highest dose activity change, negative = inhibition, hits mostly inhibitors | 4.4% of 360,000 active; further: potency means the concentration at half of the fitted maximal effect; on the % scale 0 is the no-effect control and ±100 the full control effect; nearly all actives have a fitted effect of over 60% in size
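Complex of BAZ2B and biotin-H3K14Ac (50 nM apiece) forms over 30 min at RT, then faces library compounds up to 110 uM for another 30 min; AlphaScreen beads added, 20 min dark incubation, luminescence read.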
Six1-Eya2 blk: qHTS Assay for Inhibitors of the Six1/Eya2 Interaction. Homeobox protein SIX1 (Homo sapiens) + Protein phosphatase EYA2 (Homo sapiens), …. AlphaScreen GST-Six1/His-Eya2 binding, biochemical; active compounds read low. activity change, % (concentration not given with the values). 0.56% of 360,000 active. AID 651725, 2012; in the data active means activity change below about -65%; inconclusive means mostly about -30% to -63%; further: on the % scale 0 is the no-effect control and ±100 the full control effect
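AlphaScreen with GST-Six1 and His-Eya2 (5X mix: 250 nM and 500 nM), glutathione donor and nickel acceptor beads; buffer 50 mM Tris pH 8.0, 300 mM NaCl, 1 mM TCEP; 1 h at 37 C in the dark.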
JMJD2A Tudor inh: qHTS Assay for Inhibitors of JMJD2A-Tudor Domain | Lysine-specific demethylase 4A (Homo sapiens), O75164 | AlphaScreen JMJD2A-Tudor / H3K4me3 peptide binding | Potency, µM (highest dose often 114 µM), for inactives: at the top dose activity change, negative = inhibition, usual class: inhibitors | 4.4% of 390,000 active | AID 504339, 2011; further: potency means the concentration at half of the fitted maximal effect; on the % scale 0 is the no-effect control and ±100 the full control effect; nearly all actives have a fitted effect of over 50% in size
CtBP-E1A inh: qHTS Assay for Inhibitors of the CtBP/E1A Interaction. activity change, % (test concentration not listed). CtBP / adenovirus E1A interaction (AlphaScreen). 0.49% of 340,000 active. AID 651724, 2012. AlphaScreen GST-E1A/His-CtBP binding, 1536-well; active compounds read low; in the data active means activity change below about -65%; inconclusive means mostly about -30% to -63%; further: on the % scale 0 is the no-effect control and ±100 the full control effect
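In 5 uL wells, 23 nL compound meets equimolar GST-E1A and His-CtBP (5X stock 125 nM each) for 2 h, 37 °C. Beads (5X, 50 ug/mL) then 1 h, 37 °C, dark.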
G9a inh: qHTS Assay for Inhibitors of Histone Lysine Methyltransferase G9a; Histone-lysine N-methyltransferase EHMT2 (Homo sapiens), Q96KQ7; G9a H3K9 monomethylation, AlphaScreen, 2 h; Potency, µM (doses to about 102 µM), inactives show top-dose activity, negative = inhibition, actives largely listed as inhibitors; 8.8% of 350,000 active; AID 504332, 2011; further: potency means the concentration at half of the fitted maximal effect; on the % scale 0 is the no-effect control and ±100 the full control effect; nearly all actives have a fitted effect of over 75% in size
Target sequence (Q96KQ7 913-1193 limits assumed): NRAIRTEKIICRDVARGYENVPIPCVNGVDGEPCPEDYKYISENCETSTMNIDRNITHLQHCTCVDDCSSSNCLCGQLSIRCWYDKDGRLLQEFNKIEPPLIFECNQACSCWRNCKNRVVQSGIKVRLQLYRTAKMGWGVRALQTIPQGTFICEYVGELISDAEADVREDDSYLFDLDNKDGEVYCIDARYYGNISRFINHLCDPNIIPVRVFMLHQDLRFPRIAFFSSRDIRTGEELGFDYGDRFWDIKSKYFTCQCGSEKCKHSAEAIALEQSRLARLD
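Chemiluminescent proximity detection of H3K9 monomethylation, read after 10 min bead incubation in the dark. Reaction: 20 nM G9a, 500 nM biotin-H3K9 peptide, 20 uM SAM cofactor, 2 h, room temperature, following 15 min enzyme-compound preincubation.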
HP1b chromo inh: HTS for Inhibitors of HP1-beta Chromodomain Interactions with Methylated Histone Tails | AlphaScreen HP1-beta / biotin-H3K9me3 peptide binding | Potency, µM (titrated, usually from 114 µM), for the others: at the highest dose activity change, negative = inhibition, most hits filed as inhibitors | 0.56% of 390,000 active; further: potency means the concentration at half of the fitted maximal effect; nearly all actives have a fitted effect of over 70% in size
Target sequence (P83916 whole entry, looked up): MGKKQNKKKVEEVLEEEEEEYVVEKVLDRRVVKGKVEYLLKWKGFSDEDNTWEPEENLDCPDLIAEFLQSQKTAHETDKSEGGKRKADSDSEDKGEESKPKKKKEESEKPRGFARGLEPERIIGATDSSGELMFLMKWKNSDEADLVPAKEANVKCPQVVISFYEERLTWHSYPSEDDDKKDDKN
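AlphaScreen: HP1-beta (50 nM) preformed 30 min with biotin-H3(1-18)K9me3 peptide (50 nM) in PBS pH 7.4, 0.01% Tween-20. Compound added for 30 min at RT, then streptavidin donor/nickel chelate acceptor beads (10 ug/mL) for 30 min.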
* hit, by the source's call; ? = inconclusive; · = no result given; [ ] = dose if it differs, or a comment. Unless noted, the call rests on the fitted dose curve; in most records, active means well fitted inhibition curve with a large enough effect; inconclusive means small, poorly fitted or top-dose-only effect; inactive means no such curve, though single readings can be large or run the other way.

SMILES | BAZ2B inh | Six1-Eya2 blk | JMJD2A Tudor inh | CtBP-E1A inh | G9a inh | HP1b chromo inh
Cc1ccc(NS(=O)(=O)c2cc3c(cc2N2CCC2)NC(=O)CC3)cc1C | · | · | -15% | · | · | ·
COc1cccc(CN(C)C(=O)c2ccc(N3CCCC3)c([N+](=O)[O-])c2)c1 | ? | -17 | 45µM* | -17 | 50µM* | -11%
COc1ccccc1CNS(=O)(=O)c1cc(C)ccc1OC | 8% | 1 | -8% | 1 | -11%[59 µM] | 36%
COc1ccc(Cl)cc1NC(=O)C(C)N1Cc2ccccc2C1=O (centres undefined) | 2% | · | 2% | · | -1%[59 µM] | 28%
Cc1cc2c(cc1S(=O)(=O)Nc1ccc(OC(F)(F)F)cc1)OCC(=O)N2 | -13% | -9 | -27% | -3 | -1%[59 µM] | 58%
Cc1cc(S(=O)(=O)Nc2ccc(N(C)C)cc2)c(C)s1 | 45µM* | -25 | 50µM* | -22 | ? | -18%
COc1ccc2c(c1)c1c(c(=O)n(Cc3ccccc3)c(=O)n1CC(=O)Nc1ccccc1OC)n2C | -6% | · | -10% | · | -7%[59 µM] | 2%
COc1ccccc1/C=C1\SC(=S)N(C(C(=O)O)c2ccccc2)C1=O (centres undefined) | -36% | -5 | 3%[11.4 µM] | 5 | ? | 28%
C=CCn1c(/N=C/c2ccc(N(C)C)cc2)nc2ccccc21 | ? | 0 | ? | -4 | 45µM* | -10%
CCN1CCN(CC(O)COc2ccc(C(C)=O)cc2)CC1 (centres undefined) | 2% | 3 | -30% | 3 | 50µM* | 52%
O=S(=O)(NCC(Nc1ccccc1)c1ccccc1)c1ccc(Cl)cc1 (centres undefined) | -9% | -10 | -21% | -15 | -43%[59 µM] | 10%
O=[N+]([O-])c1ccc(S(=O)(=O)NCc2nc3cccnc3n2Cc2ccccc2Cl)cc1 | 2% | · | -15% | · | 24%[59 µM] | 6%[57 µM]
O=C(CCN1C(=O)c2cccc([N+](=O)[O-])c2C1=O)Nc1nccs1 | -8% | 7 | -22% | 2 | 40µM* | 11%
NC(=O)/C(=C/c1ccco1)C(N)=S | -17% | 0 | ? | -1 | 18µM* | -7%
COc1ccc(CC2SC(=Nc3ccc(F)cc3)NC2=O)cc1 (centres undefined) | -2% | -4 | 3% | 0 | 56µM* | 23%
C#CCOCCOCCOCCNc1nc(N2CCN(C(=O)[C@H](C(C)C)n3cc(CCO)nn3)CC2)nc(N2CCN(C(=O)[C@H]([C@@H](C)CC)n3cc(CCCCN)nn3)CC2)n1 | -34% | 5 | -27% | -23 | 50µM* | 28%
CC1CN(c2ccc([N+](=O)[O-])c(NCCOc3ccc(Cl)cc3)c2)CC(C)N1 (centres undefined) | 11µM* | -7 | 32µM* | · | 45µM* | ?
COc1ccc(/C=C2\CCC/C(=C\c3ccc(OC)c(OC)c3OC)C2=O)c(OC)c1OC | ? | -8 | ? | -6 | ? | ?
C=C1C=CS(=O)(=O)N(C(CC(C)C)C(=O)OC)C1 (centres undefined) | · | · | -18% | · | · | 37%
CC(=O)Nc1ccc(S(=O)(=O)N2CCC(N3CCCCC3)CC2)cc1 | -5% | 9 | -7% | 6 | -3% | 32%[57 µM]
O=C(O)CC(NC(=O)C12CC3CC(CC(C3)C1)C2)c1ccc2c(c1)OCO2 (centres undefined) | 7% | 20 | -2% | 29 | ? | 37%
O=C(/C=C/c1ccccc1Cl)c1ccc[nH]1 | -36% | 3 | ? | -3 | 5% | -17%
COc1ccc(NC(=S)N2c3ccccc3CC2C)cc1OC (centres undefined) | -37% | -1 | -28% | 4 | 50µM* | -5%
Oc1ccc(-c2cn3c(n2)SCC3)cc1O | ? | ? | 11µM* | -25 | 1.1µM* | ?
O=C(CCc1ccccc1)NCC(c1ccco1)N1CCc2ccccc21 (centres undefined) | ? | -18 | ? | -8 | 18%[0.501 µM] | ?
SMILES | BAZ2B inh | Six1-Eya2 blk | JMJD2A Tudor inh | CtBP-E1A inh | G9a inh | HP1b chromo inh
COc1ccc(CN2CCN(Cc3ccco3)CC2)cc1 | 20µM* | 0 | 4µM* | 0 | ? | 20µM*
COC(C/C=C\[C@H](O)[C@@H](C)OCc1ccccc1)OC | · | -3 | -4% | · | · | 4%
O=C(/C(Br)=C/Nc1cc(Cl)ccc1Cl)C(F)(F)F | ? | -2 | ? | 1 | 10µM* | 52%
CCOc1ccccc1C(=O)Nc1ccc2c(c1)C(=O)NC2=O | 1% | 2 | -13% | 5 | -2% | 29%
Cc1ccc(C(=O)Nc2cc(Cl)ccc2-n2cncn2)o1 | 0% | -2 | -13% | 3 | 8.9µM* | 30%
CC1CCN(CCOc2cccc(Br)c2)CC1 | 56µM* | -6 | 7.9µM* | 3 | 7.9µM* | ?
CCCCC(=O)Nc1sc2c(c1C#N)CC(C)(C)OC2 | 9% | 2 | 45µM* | 7 | 13% | 10%
COc1ccc(OC)c(NC(=O)CSc2nnc(CNC(=O)COc3ccc(Cl)cc3)o2)c1 | ? | -3 | -12% | -4 | ? | -3%
O=C(Nc1ccc(F)cc1)c1cc2cc3ccc(Cl)cc3nc2o1 | · | · | -8% | · | -16%[59 µM] | 6%
CN(CC(=O)Nc1ccc(N2CCOCC2)cc1)C(=O)CCNC(=O)c1ccccc1Cl | -1% | 9 | -3% | -24 | 45µM* | 10%
CCOc1nc(C#N)nc(N(c2ccccc2)c2ccccc2)n1 | · | · | -24%[57.1 µM] | · | · | 16%[57 µM]
CCOC(=O)CCc1c(C)c(C#N)c2nc3ccccc3n2c1-n1cnc2ccccc21 | 7% | 6 | -15% | 13 | 24% | 11%
CC1CCCC(C)N1CC(C)(C)NS(=O)(=O)c1ccc(Cl)cc1 (centres undefined) | 50µM* | 0 | 24% | 4 | ? | 21%
O=C(Cc1ccccc1)N(Cc1cccnc1)c1nc2c(F)cccc2s1 | -6% | · | 40µM* | · | 6%[59 µM] | 26%
Cc1ccc2c(c1)cc(C(=O)Nc1ccc(F)cc1F)n2C | -24% | · | -2% | · | 13%[59 µM] | 58%
O=[N+]([O-])c1ccc(C(O)CN2CCN(c3ccccc3)CC2)cc1 (centres undefined) | 3% | -7 | -3% | 8 | 14% | 60%
CC(=O)c1ccc(S(=O)(=O)NCC(=O)N2CCN(C/C=C/c3ccccc3)CC2)cc1 | -4% | 1 | -27% | -19 | 7.9µM* | 5%
Nc1ncc(N=Nc2cc(C(=O)O)ccc2Cl)s1 | 89µM* | -9 | ? | · | -132%[59 µM] | ?
Cc1onc(-c2ccccc2)c1CNC(=O)Nc1ccc(C(F)(F)F)cc1 | 7% | 4 | 7% | 9 | 12% | 33%
CCc1ccc(NC(=O)c2noc3c2CCCCC3)cc1 | 8% | 3 | 7% | 5 | 18%[59 µM] | 30%
